Only some compounds are listed: those with a hit (about 3% of all), similar ones and a draw of the others.
CF NFkB inh = blocks PAF-induced NF-kB reporter in cystic fibrosis cells; KKLEB NF-kB-GFP reporter, GFP fluorescence overnight; inhibition, % at 5 µM; actives 0.86% (n = 360,000); AID 588850;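 active means at least 50% inhibition at 5 µM, scaled per plate between neutral and stimulator controls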;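 further: PAF is a Pseudomonas aeruginosa culture filtrate used as stimulus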
HIF-2a block = inhibitors of HIF-2a. 786-0 RCC cells HIF-2a reporter, luciferase luminescence, overnight. inhibition, % at 18.8 µM. actives 0.72% (n = 360,000);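 active means inhibition of the luminescence signal of 40% or more relative to plate controls, in a single-dose primary screen at 18.75 µM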
ABHD5 PLIN5 PPI = inhibitors of human ABHD5-perilipin-5 interaction | Q00G26+Q8WTS1 | Split G. princeps luciferase complementation, luminescence, 4 h | inhibition, % at 4 µM | actives 0.78% (n = 360,000) | AID 602281;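 active means inhibition above the mean inhibition across every tested compound plus 3 SD, cut at about 22% in these data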
Target sequence (Q00G26 whole entry, looked up): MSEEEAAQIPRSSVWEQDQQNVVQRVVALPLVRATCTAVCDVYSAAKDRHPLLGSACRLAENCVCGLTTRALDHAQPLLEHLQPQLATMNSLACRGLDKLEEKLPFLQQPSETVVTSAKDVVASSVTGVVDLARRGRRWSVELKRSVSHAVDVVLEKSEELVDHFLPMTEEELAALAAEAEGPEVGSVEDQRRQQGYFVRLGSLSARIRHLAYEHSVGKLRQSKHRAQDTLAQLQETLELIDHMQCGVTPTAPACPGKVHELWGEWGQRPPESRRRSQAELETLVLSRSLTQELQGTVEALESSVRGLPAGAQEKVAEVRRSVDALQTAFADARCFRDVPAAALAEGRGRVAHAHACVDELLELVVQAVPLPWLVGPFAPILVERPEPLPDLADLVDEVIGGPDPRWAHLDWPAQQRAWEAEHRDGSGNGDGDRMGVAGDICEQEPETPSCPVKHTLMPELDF
Target sequence (Q8WTS1 whole entry, looked up): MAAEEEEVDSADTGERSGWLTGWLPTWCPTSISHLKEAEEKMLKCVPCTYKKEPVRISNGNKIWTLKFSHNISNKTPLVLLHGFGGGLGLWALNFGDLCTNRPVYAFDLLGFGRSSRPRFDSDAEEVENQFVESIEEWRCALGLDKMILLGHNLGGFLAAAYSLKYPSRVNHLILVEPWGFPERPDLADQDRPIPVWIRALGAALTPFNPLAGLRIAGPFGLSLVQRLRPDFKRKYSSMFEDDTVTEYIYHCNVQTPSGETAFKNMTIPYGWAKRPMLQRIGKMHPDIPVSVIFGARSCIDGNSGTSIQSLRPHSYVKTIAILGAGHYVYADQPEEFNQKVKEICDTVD
TRPM1 prom inh = reduces MITF-dependent TRPM1 promoter luciferase signal; SK-MEL-5 TRPM1 promoter luciferase, 24 h; inhibition, % at 12.5 µM; actives 0.83% (n = 330,000);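 active means mean inhibition across replicates of 60% or more, whatever share of single replicates reaches that level; inconclusive means some that reach 60%, reason not given; inactive means mean inhibition across replicates below 60%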
KKLEB cytotox = reduces viability of KKLEB cystic fibrosis airway cells; KKLEB CF airway cells viability, ATPlite luminescence, overnight; hits give low values; cells stimulated with P. aeruginosa culture filtrate; AID 602141; activity change (cytotoxicity), % at 5 µM; actives 0.36% (n = 360,000);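 active means corrected activity change at or below -50% at 5 µM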
Peg3 prom inh-1 = Peg3 promoter activity inhibition; actives 1.7% (n = 360,000); AID 588405; HeLa PEG-Prom luciferase reporter, luminescence, overnight; inhibition, % at 20 µM;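 active means inhibition of at least 50% at 20 µM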
Peg3 prom inh-2 = Peg3 promoter inhibition confirmation | shares compounds with Peg3 prom inh-1 | HeLa PEG-Prom luciferase reporter, luminescence, overnight | inhibition, % at 20 µM | actives 84% (n = 1,300) | AID 602417;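 active means at 20 µM dose, 40% or more inhibition averaged across four replicates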
Each line names hits and unclear results; the compound was inactive in the other large screens (follow-up assays come after a bar, where shown).

C[C@@H]1Cn2cnc(C(=O)NCC(=O)OC(C)(C)C)c2C(=O)N1	none (no result: TRPM1 prom inh)
Cc1cc(N2CCN(C)CC2)nc2ccc(NC(=S)N3CCN(c4ccc(Cl)cc4)CC3)cc12	none
CCN1CCCC1CN(Cc1cc2ccc(C)cc2[nH]c1=O)C(=S)Nc1ccc(OC)cc1 (stereo not given)	Peg3 prom inh-1 63 | Peg3 prom inh-2 80
CC(C)c1ccc(NC(=O)c2cccc(Br)c2)cc1	none
Nc1c(C(=O)Nc2cccc(C(=O)O)c2)sc2nc3c(cc12)CCCC3	HIF-2a block 76.8, TRPM1 prom inh 80.4, Peg3 prom inh-1 69.1 | Peg3 prom inh-2 54.9
Cc1c(NC(=O)c2cc(-c3ccccc3)nc3ccccc23)c(=O)n(-c2ccccc2)n1C	none
Cc1ccc2sc(N(CCCN(C)C)C(=O)c3ccc(S(=O)(=O)N(C)C)cc3)nc2c1C	none
COc1cc2c(c(OC)c1OC)-c1ccc(NC(=O)c3ccc(F)cc3)c(=O)cc1[C@@H](NC(C)=O)CC2	none
CCC(=C(c1ccc(O)cc1)c1ccc(OCCN(C)C)cc1)c1ccccc1	none (no result: TRPM1 prom inh)
O=C(Nc1ccccc1C(=O)Nc1nnc(C(F)(F)F)s1)c1ccccc1	KKLEB cytotox -53.3, Peg3 prom inh-1 59.1 | Peg3 prom inh-2 86.9
COc1ccc(N(C)C(=O)c2oc(=O)c3ccccc3c2-c2ccc(C)cc2)c(OC)c1	none
O=C(NCc1ccccc1C(F)(F)F)c1cccc2c1C(=O)c1ccc(N3CCOCC3)cc1S2(=O)=O	none
O=C(Nc1ccc(-c2nc3ccccc3o2)cc1)c1ccc(N2CCOCC2)c([N+](=O)[O-])c1	CF NFkB inh 52, KKLEB cytotox -51, Peg3 prom inh-1 51 | Peg3 prom inh-2 48
CC(C)C(=O)N1CCN(c2ccc(NC(=O)c3ccc(Br)o3)cc2)CC1	none
CCCCN1CCCCC1(C)C(=O)NCc1cccc(OC)c1 (stereo not given)	none (no result: TRPM1 prom inh)
Cc1cc(C)c2sc(N(CCCN(C)C)C(=O)c3ccc(S(=O)(=O)N(C)Cc4ccccc4)cc3)nc2c1	Peg3 prom inh-1 97.1 | Peg3 prom inh-2 98.3
CCOc1cccc2sc(N(CCCN(C)C)C(=O)c3ccc(S(=O)(=O)N(C)Cc4ccccc4)cc3)nc12	TRPM1 prom inh 94.5, Peg3 prom inh-1 98.2 | Peg3 prom inh-2 94.7
Cc1ccc2nccc(C(=O)N3CCCC(N4CCN(c5ccc(F)cc5)CC4)C3)c2c1 (stereo not given)	none
COc1ccc(/C=C/C(=O)c2ccc3c(c2)OCCO3)cc1[N+](=O)[O-]	Peg3 prom inh-1 71.1 | Peg3 prom inh-2 79.8
O=C(NCc1cc(Cl)cc(Cl)c1)c1ccc2nc([C@H]3C[C@H](O)[C@@H](CO)O3)[nH]c2c1	none (no result: TRPM1 prom inh)
CC(C)(C)CN1CCNC[C@H]1Cc1cccc2ccccc12	none
Cc1noc(C)c1C(=O)N1CCC1(C)C(=O)NS(=O)(=O)c1ccccc1Cl (stereo not given)	none (no result: TRPM1 prom inh)
CC(=O)OCCNc1cc(SCc2ccco2)c2nonc2c1[N+](=O)[O-]	Peg3 prom inh-1 52 | Peg3 prom inh-2 69
N=c1n(CCN2CCCCC2)c2ccccc2n1CC(O)c1ccc(Cl)c(Cl)c1 (stereo not given)	TRPM1 prom inh inconclusive, Peg3 prom inh-1 116.8 | Peg3 prom inh-2 99.7
COc1ccccc1-n1c(SCC(=O)Nc2ccc(Br)cc2)nc(O)cc1=O	none
Cc1ccc(OCCN2C(=O)C(=O)c3cc(C)ccc32)cc1	none
CCOC(=O)N1CCN(S(=O)(=O)c2ccc(C(=O)Nc3nc4ccc(F)cc4s3)cc2)CC1	Peg3 prom inh-1 55 | Peg3 prom inh-2 inactive
CC(=O)Oc1ccc(C(=O)O)cc1OC(C)=O	none
CN(Cc1ccccc1Cl)C(=O)CCNC(=O)c1ccco1	none
N=C1C(c2ccccc2)=C(O)CN1c1cccc(S(=O)(=O)N2CCCCC2)c1	none
COC(=O)C[C@@H]1C=C[C@@H](NC(=O)C2CCC2)[C@@H](CO)O1	none (no result: CF NFkB inh, TRPM1 prom inh, KKLEB cytotox, Peg3 prom inh-1)
CCN(c1ccccc1)S(=O)(=O)c1cc2c(cc1C)NC(=O)CO2	none (no result: TRPM1 prom inh)
C(=Cc1c[nH]c2ccccc12)c1ccc2ccccc2n1	Peg3 prom inh-1 72.1 | Peg3 prom inh-2 inactive
CCCCNC(=O)C1(C)CCN1Cc1cccc2c(OC)cc(C(=O)OCC)cc12 (stereo not given)	Peg3 prom inh-1 57 (no result: TRPM1 prom inh) | Peg3 prom inh-2 inactive
O=C(O)CN1C(=O)/C(=C\c2ccccc2OCc2ccc(Cl)cc2Cl)SC1=S	HIF-2a block 65.7, Peg3 prom inh-1 55.3 | Peg3 prom inh-2 65.1
Cc1ccc2sc(N(CCCN(C)C)C(=O)c3ccc(S(=O)(=O)N4CCc5ccccc5C4)cc3)nc2c1C	TRPM1 prom inh 64.6, Peg3 prom inh-1 59.5 | Peg3 prom inh-2 57.1
O=C(Nc1ccc(Br)c(C(F)(F)F)c1)c1ccccc1	none
CC(=O)Nc1ccc(NC(=O)CSc2nnc(-c3cc(C)[nH]n3)n2N)cc1	none
CC(C)CC(N)c1csc(NC(=O)Nc2ccccc2C(C)C)n1 (stereo not given)	Peg3 prom inh-1 71.8 (no result: TRPM1 prom inh) | Peg3 prom inh-2 84.1
Cc1cccc(NC(=O)C(C)Sc2ncnc3sccc23)c1 (stereo not given)	none (no result: TRPM1 prom inh)
CCN1CCN(C(c2ccc(C(F)(F)F)cc2)c2ccc3cccnc3c2O)CC1 (stereo not given)	HIF-2a block 49, TRPM1 prom inh 66, Peg3 prom inh-1 55 | Peg3 prom inh-2 60
CN(C)CCNc1ccc2nnn3c4ccc(O)cc4c(=O)c1c23	Peg3 prom inh-1 75 | Peg3 prom inh-2 56
CCC1(c2ccccc2)NC(=O)N(CC(=O)Nc2cc(S(=O)(=O)N3CCCCCC3)ccc2OC)C1=O (stereo not given)	Peg3 prom inh-1 54 | Peg3 prom inh-2 70
COc1cccc(-c2cccc(-c3nc(C(=O)NCc4ccc(Oc5ccccc5)cc4)cc4c3[C@H](CCO)N(S(=O)C(C)(C)C)C4)c2)c1 (stereo not given in full)	Peg3 prom inh-1 73 (no result: TRPM1 prom inh) | Peg3 prom inh-2 inactive
C/C(=N\N=C(N)N)c1ccc(Cl)c(Cl)c1	Peg3 prom inh-1 105 | Peg3 prom inh-2 83
COc1ccc(CCN2C(=O)COc3ccccc3C2C(=O)Nc2ccc3c(c2)OCCO3)cc1OC (stereo not given)	none (no result: CF NFkB inh, TRPM1 prom inh, KKLEB cytotox, Peg3 prom inh-1)
O=C1c2cccc(NCCNCCO)c2C(=O)c2cccc(NCCNCCO)c21	HIF-2a block 78, TRPM1 prom inh 81, Peg3 prom inh-1 99 | Peg3 prom inh-2 inactive
COc1ccc(-n2nc(C(=O)Nc3ccc(OC)c(OC)c3)c3c4ccccc4n(C)c3c2=O)cc1	CF NFkB inh 64, KKLEB cytotox -60, Peg3 prom inh-1 62 | Peg3 prom inh-2 inactive
COc1ccc(OC)c(-c2cc(C(=O)N3CCN(c4ncccn4)CC3)c3ccccc3n2)c1	Peg3 prom inh-1 55 | Peg3 prom inh-2 52
O=C(Nc1cccc(Cl)c1)Nc1cccc(C(=O)O)c1	none
CCOC(=O)c1c(NC(=O)CNCCO)sc(C)c1C	none

From PubChem
